± gives the standard deviation.
What was measured:
[1] = test system: MILI (PIWIL2) piRISC loaded with piRNA #1 (26 nt); experiment: pre-steady-state target cleavage rate (min^-1); guide: piRNA #1 5'p-UGAGGUAGUAGGUUGUAUAGUAUCCA; higher = faster piRNA-guided slicing of the target; details: auxiliary factor: 500 nM mouse GTSF1;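 also: 1 nM active piRISC with 0.1 nM target library at 33 °C single turnover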
How it was run: (§1)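 In this Cleave-'n-Seq assay, uncleaved targets were sequenced and normalised to depth and to weakly complementary targets. They came from a transcribed, DNA-blocked target RNA library […] mixed with 1 nM active affinity-purified piRISC carrying one synthetic guide, with or without 500 nM GTSF1 partner protein, in HEPES–potassium acetate buffer at 33 °C for 0–8 or 0–960 min. After three trials were pooled and k3 was capped at 0.0001 min^-1, the pre-steady-state cleavage rate was obtained from a burst-and-steady-state fit.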

[2] = test system: EfPiwi piRISC loaded with piRNA #1 (26 nt); experiment: pre-steady-state target cleavage rate (min^-1); auxiliary factor: 500 nM Ephydatia muelleri Gtsf1; guide: piRNA #1 5'p-UGAGGUAGUAGGUUGUAUAGUAUCCA; MIWI and MILI are mouse PIWI proteins and EfPiwi is from a freshwater sponge; tags in brackets are library labels; higher = faster piRNA-guided slicing of the target
How it was run: as §1

## GGAGACCAUAGUAUACAUCCUACUACCUCA
[1]
  pre-steady-state target cleavage rate: 0.19 ± 0.014
[2]
  pre-steady-state target cleavage rate: 0.00617 ± 0.0032

## GGAGACCUAUCUAUACAACCUACUACCUGA
[1]
  pre-steady-state target cleavage rate: 0.074 ± 0.011
[2]
  pre-steady-state target cleavage rate: 0.00569 ± 0.0033

## GGAGUGGAUACUAUACAACCUACAUCCUCA
[1]
  pre-steady-state target cleavage rate: 0.00356 ± 0.0016
[2]
  pre-steady-state target cleavage rate: 0.00282 ± 0.0012

## GGAGAGGAUACUAUACAACCUUCAACCUCA
[1]
  pre-steady-state target cleavage rate: 0.00483 ± 0.0021
[2]
  pre-steady-state target cleavage rate: 0.00352 ± 0.0022

## GGAGUGCAUACUAUACAAGCUACUACCUCA
[1]
  pre-steady-state target cleavage rate: 0.213 ± 0.014
[2]
  pre-steady-state target cleavage rate: 0.00482 ± 0.002

## GGAGACCUAACUAUACAACCUACUACAUCA
[1]
  pre-steady-state target cleavage rate: 0.0477 ± 0.014
[2]
  pre-steady-state target cleavage rate: 0.0146 ± 0.0083

## GGAGACCAUACUAUACAACCUACUUCCUCA
[1]
  pre-steady-state target cleavage rate: 0.114 ± 0.018
[2]
  pre-steady-state target cleavage rate: 0.00455 ± 0.002

## GGAGACGAUACUAAACAACCUACUACGUCA
[1]
  pre-steady-state target cleavage rate: 0.0907 ± 0.012
[2]
  pre-steady-state target cleavage rate: 0.00304 ± 0.003

## GGAGACUAUACUAUACAACCUACUACCUCA
[1]
  pre-steady-state target cleavage rate: 0.171 ± 0.014
[2]
  pre-steady-state target cleavage rate: 0.0352 ± 0.014

## GGAGACGGUACUAUACAACCUACUACCUCA
[1]
  pre-steady-state target cleavage rate: 0.187 ± 0.016
[2]
  pre-steady-state target cleavage rate: 0.0154 ± 0.0059

## GGAGACCAUAACUAUACAACCUACUACCUCA
[1]
  pre-steady-state target cleavage rate: 0.135 ± 0.0094
[2]
  pre-steady-state target cleavage rate: 0.138 ± 0.043

## GGAGACCUAUCCUAUACAACCUACUACCUCA
[1]
  pre-steady-state target cleavage rate: 0.106 ± 0.011
[2]
  pre-steady-state target cleavage rate: 0.0903 ± 0.032

## GGAGACCAUACUAUCAACCUACUACCUCA
[1]
  pre-steady-state target cleavage rate: 0.199 ± 0.022
[2]
  pre-steady-state target cleavage rate: 0.0101 ± 0.005

## GGAGACCUAACUAUACAACCUACUGCCUCA
[1]
  pre-steady-state target cleavage rate: 0.102 ± 0.024
[2]
  pre-steady-state target cleavage rate: 0.0364 ± 0.015

## GGAGACGAUACUAUACAAGCUACUACGUCA
[1]
  pre-steady-state target cleavage rate: 0.205 ± 0.032
[2]
  pre-steady-state target cleavage rate: 0.00352 ± 0.0014

## GGAGAGCAUUCUAUACAACCUACUACCUCA
[1]
  pre-steady-state target cleavage rate: 0.156 ± 0.013
[2]
  pre-steady-state target cleavage rate: 0.0192 ± 0.01

## GGAGACCAUACUAUACAUCCUACUACCACA
[1]
  pre-steady-state target cleavage rate: 0.279 ± 0.028
[2]
  pre-steady-state target cleavage rate: 0.00302 ± 0.0024

## GGAGAGGAUACUAUACAACCUGACUACCUCA
[1]
  pre-steady-state target cleavage rate: 0.00367 ± 0.0024
[2]
  pre-steady-state target cleavage rate: 0.00442 ± 0.0022

## GGAGACCUAACUAUACAACCUACUAGCUCA
[1]
  pre-steady-state target cleavage rate: 0.0915 ± 0.027
[2]
  pre-steady-state target cleavage rate: 0.00459 ± 0.0036

## GGAGAGGAUACUAAACAACCUACAACCUCA
[1]
  pre-steady-state target cleavage rate: 0.119 ± 0.014
[2]
  pre-steady-state target cleavage rate: 0.00196 ± 0.0019

## GGAGACCUAUGUAUACAACCUACAACCACA
[1]
  pre-steady-state target cleavage rate: 0.0115 ± 0.0032
[2]
  pre-steady-state target cleavage rate: < 0.0001

## GGAGACGAUACUAUUCAACCUACUAGCUCA
[1]
  pre-steady-state target cleavage rate: 0.0651 ± 0.01
[2]
  pre-steady-state target cleavage rate: 0.0042 ± 0.002

## GGAGACCUAUGUAUACAACCUACUACCUCCA
[1]
  pre-steady-state target cleavage rate: 0.0928 ± 0.016
[2]
  pre-steady-state target cleavage rate: 0.00535 ± 0.004

## GGAGAGGAUACUAUACAACCUACUUCCUCA
[1]
  pre-steady-state target cleavage rate: 0.0124 ± 0.0047
[2]
  pre-steady-state target cleavage rate: 0.00514 ± 0.0026

## GGAGACCAUCACUAUACAACCUACUACCUCA
[1]
  pre-steady-state target cleavage rate: 0.147 ± 0.021
[2]
  pre-steady-state target cleavage rate: 0.0254 ± 0.012

## GGAGUUGGAUACUAUACAACCUACUACCUCA
[1]
  pre-steady-state target cleavage rate: 0.184 ± 0.023
[2]
  pre-steady-state target cleavage rate: 0.197 ± 0.056

## GGAGACGAUACUAUACCACCUACUACCUCA
[1]
  pre-steady-state target cleavage rate: 0.168 ± 0.015
[2]
  pre-steady-state target cleavage rate: 0.0106 ± 0.0037
